The supplement of paper PMC3484114
± gives the standard deviation.

These compounds were tested on OVCAR-3-derived ovarian cancer stem-like cells (spheroids) (assay: cell growth relative to untreated control; higher = more growth (less inhibition)). Conditions: 2.29 µM; 96 h.
Procedure, shortened: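 OVCAR-3 spheroid-derived stem-like cells were trypsin-dissociated, seeded at 50,000 cells/mL in stem cell medium in ultra-low attachment 96-well plates and preincubated 24 h. Compounds were then added at 2.29 uM for 96 h at 37°C, 5% CO2, in 4 replicate wells. Viability was read as TOX8 resazurin fluorescence (ex 560/em 590 nm) after 4 h. Percent growth was calculated relative to untreated wells after blank subtraction and Grubbs outlier removal.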

In order of falling cell growth:
1. CC(=O)Nc1ccc(-c2nc3ccccc3s2)cc1  171 ± 32%
2. COc1cc(/C=C(\C)c2ccc3c(c2)OCO3)cc(OC)c1OC  162 ± 21%
3. O=C1Oc2ccccc2C1C/C(=N\Nc1ccccc1)c1ccccc1O (centres undefined)  158 ± 100%
4. COc1c(O[C@@H]2O[C@H](CO)[C@@H](O)[C@H](O)[C@H]2O)cc2c(c1OC)-c1ccc(OC)c(=O)cc1[C@@H](NC(C)=O)CC2  119 ± 20%
5. COc1ccc(S(=O)(=O)N/N=C/C(=O)O)cc1  117 ± 15%
6. CN(NC1=NCCO1)c1ccc2ccccc2c1  117 ± 18%
7. Nc1ncnc2c1nc(Cl)n2[C@@H]1O[C@@H]2COP(=O)(O)O[C@H]2[C@H]1O  115 ± 43%
8. CCCCCCCCCc1c(Cl)nc(Cl)nc1Cl  113 ± 24%
9. CCOC(=O)C1=C(O)CSC1=Nc1ccc(N=C2SCC(O)=C2C(=O)OCC)cc1  108 ± 30%
10. C=C(C#N)C(=O)OCC(CC)CC.C=C(C#N)C(=O)OCC(CC)CC.CS(C)=O.CS(C)=O.Nc1c(N=Nc2ccc(-c3ccc(N=Nc4cc(S(=O)(=O)[O-])c5ccccc5c4N)cc3)cc2)cc(S(=O)(=O)[O-])c2ccccc12.[Pt+2]  107 ± 14%
11. CN(C)c1ccc(/C=N/N=C2\C(=O)Nc3c(Cl)cc(Cl)cc32)cc1  106 ± 28%
12. COc1ccc(/C=C/c2cc(O)cc(O[C@@H]3O[C@H](CO)[C@@H](O)[C@H](O)[C@H]3O)c2)cc1O  106 ± 26%
13. O=C(O)CC(NC(=O)CP(=O)(O)O)C(=O)O (centres undefined)  106 ± 16%
14. CCCCCCCCCCCCCCCC[N+](C)(C)CCl  104 ± 17%
15. COc1ccc2c(O)c3[n+](cc2c1OC)CCc1cc2c(cc1-3)OCO2  103 ± 14%
16. O=[N+]([O-])c1ccc2oc(=Nc3ccccc3)c(Nc3ccccc3)nc2c1  101 ± 11%
17. CCN1CCC(O)(/C=C/c2ccc(C)cc2)C(C(=O)/C=C/c2ccc(C)cc2)C1 (centres undefined)  98.5 ± 13%
18. CC(=O)/C(C)=N/NC(=O)c1ccccc1O  98.3 ± 20%
19. CN(C)c1ccc(/C=C/C(=O)[O-])cc1.CN(C)c1ccc(/C=C/C(=O)[O-])cc1.[Cu+2]  97.6 ± 39%
20. COc1ccc(/C=C2\CCc3ccccc3C2=O)cc1OC  95.7 ± 11%
21. [N-]=[N+]=Nc1ccc2c(c1)Sc1ccccc1N2CCCCN1CCN(Cc2ccc(C(=O)c3ccccc3)cc2)CC1  95.1 ± 13%
22. CC(C)CC(NC(=O)OCc1ccccc1)C(=O)NC(Cc1ccccc1)C(=O)CCl (centres undefined)  92.9 ± 35%
23. CC1=C(O)c2ccccc2C(=O)C1=O  91.9 ± 56%
24. CC1=CC(=O)c2ccccc2C1=O  89.6 ± 9.4%
25. COc1cc(O)c(Cc2ccccc2O)c(O)c1C(=O)CCc1ccccc1  86.8 ± 30%
26. NC1N=C(c2ccc(Cl)cc2)C2=C(N1)c1ccccc1CC2 (centres undefined)  85.7 ± 6.7%
27. COc1ccc2c(c1)C=C([N+](=O)[O-])C(C1OC(C)(C)OC1C1COC(C)(C)O1)O2 (centres undefined)  84.6 ± 23%
28. Nc1ccc(OCCCc2c(-c3ccccc3)nc(N)[nH]c2=O)cc1  82.7 ± 20%
29. C=C(C)[C@@H]1CC[C@]2(C(=O)O)CC[C@]3(C)[C@H](CC[C@@H]4[C@@]5(C)CC[C@H](O)C(C)(C)[C@@H]5CC[C@]43C)[C@@H]12  76 ± 22%
30. N=N/C(=C\c1c(O)[nH]c2ccccc12)c1ccccc1  64.5 ± 16%
31. CN(C)[C@@H]1C(=O)C(C(N)=O)=C(O)[C@@]2(O)C(=O)C3=C(O)c4c(O)cccc4C[C@H]3C[C@@H]12  57.8 ± 20%
32. CCCCCCCCCCCCCCCC[N+](C)(C)Cc1ccc(F)cc1  54.1 ± 9.8%
33. Cc1cc(NC(=O)NC(=O)c2ccccc2NC(=O)CN)ccc1Oc1ncc(Br)cn1  49.8 ± 9%
34. CC1(C)N=C(N)N=C(N)N1c1ccc(OCCCOc2ccccc2)c(Cl)c1  43.6 ± 13%
35. O=C1NC(c2cccc3ccccc23)Nc2ccccc21 (centres undefined)  34.9 ± 6.6%
36. Nc1ccc2cc3ccc(N)cc3nc2c1  25.8 ± 6.4%
37. Nc1ncnc2c(C3OC(CO)C(O)C3O)[nH]nc12 (centres undefined)  23.9 ± 5.3%
38. CCN1C=C/C(=C\C=C\c2cc[n+](CC)c3ccccc23)c2ccccc21  22.2 ± 4.2%
39. Cc1ccccc1NC(=O)C(=O)C(C#N)c1ccccc1C (centres undefined)  7.3 ± 3.2%
